A number with no mark means an inactive call. No rule for the calls is given here.
biological target: Pantothenate synthetase (Mycobacterium tuberculosis (strain ATCC 25618 / H37Rv)) (UniProt P9WIL5); test: Coupled enzyme confirmation of inhibitors against recombinant Mtb PanC (AID 375); conditions: coupled enzyme assay; at 10 µM, stronger effect = higher value;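 also: 0% = full reaction with vehicle and 100% = no enzyme background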
Sequence (P9WIL5 whole entry, looked up): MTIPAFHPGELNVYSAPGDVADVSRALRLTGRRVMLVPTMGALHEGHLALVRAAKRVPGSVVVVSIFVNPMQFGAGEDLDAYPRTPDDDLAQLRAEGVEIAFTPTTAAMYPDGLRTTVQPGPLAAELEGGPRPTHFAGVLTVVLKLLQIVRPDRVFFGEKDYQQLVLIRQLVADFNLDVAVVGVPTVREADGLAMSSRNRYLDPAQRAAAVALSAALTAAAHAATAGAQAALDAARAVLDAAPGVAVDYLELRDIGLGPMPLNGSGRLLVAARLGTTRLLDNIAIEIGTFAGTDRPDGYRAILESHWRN

Row | Structure (SMILES) | inhibition [%]
1 | O=C(CN1CCN(Cc2ccccc2)CC1)Nc1ccc(Cl)cn1 | 3
2 | Cc1cc(C)nc(N2CCC(C(=O)NC3CCCCCC3)CC2)n1 | 1
3 | O=c1c2[nH]c3ccccc3c2ncn1CCCn1ccnc1 | 0
4 | CC1=C(C(=O)N2CCOCC2)C(c2ccccc2F)C2=C(CCCC2=O)N1 (stereo not given) | 3
5 | CC(=O)N1CCN(Cc2ccc(Br)s2)CC1 | 0
6 | CCOC(=O)c1sc(NC(=O)CSc2nnc3c4ccccc4n(CC)c3n2)nc1C | 3
7 | CC(C)CCNC(=O)[C@H](CC(C)C)NC(=O)[C@H]1O[C@@H]1C(=O)O | 0
8 | COc1cc(C2C(C#N)=C(N)OC3=C2C(=O)CC(C)(C)C3)ccc1OC(=O)N1CCOCC1 (stereo not given) | 5
9 | Cc1ccc(N(C(=O)C2CCC(=O)N2)C2(C(=O)NC3CCCCC3)CCCCC2)cc1 (stereo not given) | 2
10 | CCOC(=O)C1CCCN(C/C(O)=C(\C#N)c2nc(-c3ccc(Cl)cc3)cs2)C1 (stereo not given) | 5
11 | Cc1csc(NC(=O)C(Cc2ccccc2)n2cccc2)n1 (stereo not given) | 5
12 | COc1ccc(NCc2nnc(SCC(=O)Nc3cc(C)cc(C)c3)o2)cc1 | 0
13 | Cc1ccc(S(=O)(=O)N2CCCC2)cc1S(=O)(=O)N1CCCC1 | 0
14 | Cc1csc2nc(CSc3nc4ccccc4o3)c(Br)n12 | 0
15 | CC(C)(C)n1ncc2c(=O)n(CC(=O)NCc3ccc(F)cc3)cnc21 | 4
16 | CSc1nc(=NC(C)=O)ss1 | 0
17 | Cc1nn(C)c(C)c1NC(=O)CCSc1nc(-c2ccco2)cc(C(F)(F)F)n1 | 6
18 | Cc1c(NC(=O)c2cnn3c2NC(c2ccco2)CC3C(F)(F)F)c(=O)n(-c2ccccc2)n1C (stereo not given) | 9
19 | Cc1ccc(C(C)n2cc(C(=O)NCCN3CCN(C)CC3)nn2)cc1 (stereo not given) | 0
20 | O=C(NCC1CCCO1)c1cccc(N2CCCC2=O)c1 (stereo not given) | 0

Row | Structure (SMILES) | inhibition [%]
21 | O=C(CSc1nnc2ccccn12)c1ccccc1 | 0
22 | CCCCCC1CC(CC(=O)O)C(=O)O1 (stereo not given) | 6
23 | O=C(Nc1ccccc1C(=O)N1CCN(c2ccccc2)CC1)c1ccco1 | 0
24 | O=C(Cn1ncc2c1-c1ccccc1OC2)N1CCN(c2ccccn2)CC1 | 0
25 | CCn1c(-c2cc(Br)ccc2O)n[nH]c1=S | 0
26 | COc1ccc2[nH]c(=O)c(CNC3CCCCC3)cc2c1 | 0
27 | CC(=O)NCCc1ccc(S(=O)(=O)NCc2ccc3c(c2)OCO3)cc1 | 0
28 | O=C(Nc1ccc(Cl)cc1C(=O)Nc1ccncc1)c1ccco1 | 4
29 | Cc1cc(C)n2nc(SCc3cc(=O)n4ccccc4n3)nc2n1 | 0
30 | Cc1c(NC(=O)CCc2ccc(S(=O)(=O)N3CCOCC3)cc2)c(=O)n(-c2ccccc2)n1C | 2
31 | CCn1c(C(Cc2ccccc2)NC(=O)COC)nc2ccccc21 (stereo not given) | 0
32 | CCc1nn(CC(=O)NCCCN2CCc3ccccc3C2)c(=O)c2cc3sccc3n12 | 8
33 | COc1ccc(Cl)cc1NC(=O)CSc1nncn1-c1cccnc1 | 9
34 | CCOc1ccc(NC2c3ccccc3C(=O)N2Cc2ccco2)cc1 (stereo not given) | 1
35 | Cc1cc(C)n2nc(SCC(=O)N(C)Cc3ccccc3)nc2n1 | 3
36 | CCCOC(=O)CSc1nc(N)c(C#N)c(CC)c1C#N | 8
37 | Cc1c(/C(O)=C2/C(=O)C(=O)N(CCN3CCOCC3)C2c2cccnc2)cnn1-c1ccccc1 (stereo not given) | 1
38 | CCOC(=O)C1=C(O)C(=O)N(c2ccc(S(N)(=O)=O)cc2)C1c1ccccc1 (stereo not given) | 0
39 | CCCCOCCCNC(=O)COc1ccccc1 | 1
40 | Cc1ccc(S(=O)(=O)CC2CSc3nnc(C)c(=O)n32)cc1 (stereo not given) | 0
